From PubChem BioAssay (NCI)
About 83,000 compounds went through this panel and 20% of them were active in at least one assay; those are over-represented in the sample as a whole.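 The test compound was applied at a single concentration to cells in 96-well plates for 48 hours, and percent growth was recorded.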 Values without a mark were called inactive. Activity calls are given as the source filed them. Rule for the calls: active = growth percent below 10; inactive = the rest.

Key:
Experiment in all cases: NCI-60 one-dose screen, 48 h (100 = growth as untreated, 0 = no growth, -100 = all killed)
Conditions in all cases: 10 µM unless noted
RPMI-8226 leukemia = tested on: RPMI-8226 leukemia
OVCAR-5 ovarian = tested on: OVCAR-5 ovarian
OVCAR-4 ovarian = tested on: OVCAR-4 ovarian
SK-OV-3 ovarian = tested on: SK-OV-3 ovarian
IGROV1 ovarian = tested on: IGROV1 ovarian
OVCAR-3 ovarian = tested on: OVCAR-3 ovarian
HS 578T breast = tested on: HS 578T breast
NCI/ADR-RES ovarian = tested on: NCI/ADR-RES ovarian
T-47D breast = tested on: T-47D breast
BT-549 breast = tested on: BT-549 breast
MDA-MB-435 melanoma = tested on: MDA-MB-435 melanoma
SW-620 colon = tested on: SW-620 colon
MCF7 breast = tested on: MCF7 breast
HCT-116 colon = tested on: HCT-116 colon
HCC-2998 colon = tested on: HCC-2998 colon
KM12 colon = tested on: KM12 colon
OVCAR-8 ovarian = tested on: OVCAR-8 ovarian

Compound	growth (RPMI-8226 leukemia)	growth (OVCAR-5 ovarian) [%]	growth (OVCAR-4 ovarian)	growth (SK-OV-3 ovarian) [%]	growth (IGROV1 ovarian)	growth (OVCAR-3 ovarian)	growth (HS 578T breast)	growth (NCI/ADR-RES ovarian) [%]	growth (T-47D breast) [%]	growth (BT-549 breast)	growth (MDA-MB-435 melanoma)	growth (SW-620 colon)	growth (MCF7 breast)	growth (HCT-116 colon)	growth (HCC-2998 colon)	growth (KM12 colon)	growth (OVCAR-8 ovarian)
CCC[S@@](=O)c1ccc2nc(NC(=O)OC)[nH]c2c1	95%	102	98.9%	63.6	91.3%	93.5%	91.2%	91.5	78.1	79.1%	16.6%	71%	61.9%	79.6%	90%	65.6%	–
O=C1CC(c2ccc(O)c(O)c2)Oc2cc(O)c([C@@H]3O[C@H](CO)[C@@H](O)[C@H](O)[C@H]3O)c(O)c21 (stereo partly specified)	99.3%	98.7	–	103	109%	104%	105%	–	95.8	102%	105%	98.4%	108%	93.9%	108%	109%	–
CC1CCCN(CCCCCOc2ccc3oc4ccccc4c(=O)c3c2)C1 (stereo unspecified)	50.7%	79.4	83.1%	99.7	67.3%	77.9%	77.8%	73.3	65.4	74.3%	46%	70.1%	63.1%	52.7%	85.3%	64.3%	–
C=C1C(=O)O[C@H]2[C@H]1CC/C(COC(=O)/C=C/c1cccnc1)=C\CC[C@@]1(C)O[C@@H]21	2.83% (active)	59.1	32.4%	80.2	36.7%	-6.31% (active)	62.8%	54.5	23	20.5%	27.7%	-32% (active)	11.9%	-66.3% (active)	94.8%	79.4%	–
C=CCn1c(SCC(=O)Nc2ccc(C(=O)/C=C/c3cc(OC)c(OC)c(OC)c3)cc2)nnc1-c1ccc(Cl)cc1	-21.6% (active)	88.9	37.3%	51.4	14.3%	-41.9% (active)	48.6%	41.3	18.1	10.4%	5.58% (active)	11.8%	-3.5% (active)	-62.2% (active)	-8.4% (active)	9.43% (active)	–
O=C1CC23OC4ON=C(Br)C4C2C(O)c2ccccc2N13 (stereo unspecified)	100%	114	120%	93.5	88.8%	96.3%	98.4%	94.5	100	105%	111%	101%	88.5%	94.5%	103%	100%	–
C#CCOC(=O)[C@]1(C)CCC[C@]2(C)[C@H]3C[C@H]4C(C(C)C)=C[C@]3(CC[C@H]21)[C@@H]1C(=O)CCC(=O)[C@@H]14	67.9%	93.8	73.9%	78.9	78.3%	95%	80.8%	81.5	66.7	91.7%	97.7%	86.9%	83.2%	77.8%	102%	87%	–
COC(=O)c1ccc(NC(=O)CSc2nc(-c3ccc(F)cc3)nc3ccccc23)cc1	44.9%	107	-31.5% (active)	90.9	90.9%	16.8%	–	88	67.7	81.5%	68.1%	79.6%	61.1%	49.8%	102%	73.9%	–
C#Cc1ccccc1NC(=O)c1sc2nc3c(cc2c1N)CCCCC3	–	105	103%	100	103%	105%	99.6%	105	95	96.4%	95.1%	102%	81.5%	109%	105%	102%	100%
CN1C(=O)c2cc(Cl)nc3c(NC(=O)c4cccc(Cl)c4)c(Cl)c(NC(=O)c4cccc(Cl)c4)c1c23	–	88.7	-22.7% (active)	86.4	-66.2% (active)	-52.7% (active)	-12.3% (active)	–	22.1	-8.59% (active)	3.49% (active)	-58.3% (active)	18.1%	-56.2% (active)	9.23% (active)	64.3%	2.78% (active)
CCOC(=O)CC[C@H](NC(=O)c1ccc(NC)c2ccccc12)C(=O)OCC	–	101	104%	92.8	105%	102%	105%	104	93.8	100%	105%	93.6%	94.7%	92%	115%	103%	94.7%
COc1ccc(C(=O)c2cc(OC)c(OC)c(OC)c2)cc1OC(=O)CCl	–	73.7	54.5%	17.7	25.7%	0.464% (active)	48.9%	10.2	74.7	16.2%	-13.2% (active)	29.9%	15.9%	10.7%	26.3%	7.22% (active)	7.08% (active)
CCc1c(C(=O)N[C@@H](C(=O)OCc2ccccc2)C(C)O)[nH]c2ccc(Cl)cc12 (stereo partly specified)	–	69.1	-46.9% (active)	59.3	46.3%	29.4%	40.6%	68.2	47.5	90.8%	87.9%	54.4%	65.6%	18.9%	101%	77.3%	59.2%
COC(=O)/C=C1\SC(=Nc2cccc(OC)c2)N(CCc2c[nH]c3ccccc23)C1=O	–	96	69.7%	72.4	71.7%	57%	81%	62.9	46.1	52.3%	62.5%	78.2%	25.8%	50.1%	97%	48.3%	52.3%
CC1CCN(CCCCCOc2ccc3oc4cc(Cl)ccc4c(=O)c3c2)CC1	–	64.8	75.2%	96.5	51.8%	73.3%	84.8%	70.8	64.6	81.8%	3.73% (active)	36.8%	45.9%	23.3%	79.3%	49.5%	73.6%
CCOC(=O)c1sc(/N=C2\NC(=O)/C(=C/c3ccc(N4CCN(C)CC4)cc3)S2)nc1C	–	110	103%	102	99.5%	96.3%	–	98.1	95.5	–	106%	120%	84%	103%	94.7%	95.4%	110%
O=CN1N=C(c2ccc(Cl)cc2)CC1c1cccc(Nc2ccnc3cc(C(F)(F)F)ccc23)c1 (stereo unspecified)	–	99.7	36.1%	72.4	74.2%	62.2%	–	55.4	42.6	–	54.3%	89.8%	38%	56.3%	76.7%	59.2%	52.8%
O=C(CCl)N1CCCc2ccccc21	–	99.2	102%	119	106%	94.9%	105%	96.8	106	97.1%	91.8%	99%	92%	95.9%	96.6%	90.4%	107%
CC(C)C1=C[C@@]23CC[C@H]4[C@](C)(COCCC#N)CCC[C@]4(C)[C@H]2C[C@@H]1[C@@H]1[C@H]3[C@@H](OCCC#N)CC[C@@H]1OCCC#N	–	65.9	27.1%	64.3	23.5%	37.1%	64.5%	27.8	10.5	39.4%	40.1%	47.4%	9.61% (active)	24.6%	44.4%	32.7%	34.4%
